From the supplement of paper PMC7411054

How the values were obtained:
Conditions in all cases: treatment time: 24 h
A549-ACTB-RAB5A [1] = test: lowest phenotypically active concentration; higher = less potent
Method in brief: (§1)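 Two criteria together defined phenotypic activity: deviation and reproducibility. Deviation meant ≥3 of 4 wells beyond the 95th percentile of Euclidean distances in solvent control wells, and reproducibility meant a median replicate Pearson correlation above the 95th percentile of non-replicates. Wells had been treated for 24 h at 0.3, 1, 3 or 9 µM in fifteen gene-edited A549, HepG2 and WPMY1 reporter lines before live imaging.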

A549-CANX-COX4 [2] = test: as above
Method in brief: as §1

A549-GM130-SQSTM1 [3] = test: as above
Method in brief: as §1

HepG2-TP53BP1-CLTA [4] = test: as above
Method in brief: as §1

HepG2-TUBA1B-RELA [5] = test: as above
Method in brief: as §1

A549-ACTB-RAB5A [6] = test: phenotypically active (imaging signature differs from DMSO and reproducible) at any of 0.3-9 uM (binary (1 = active, 0 = inactive)); higher = active
Method in brief: as §1

A549-CANX-COX4 [7] = test: as above
Method in brief: as §1

A549-GM130-SQSTM1 [8] = test: as above
Method in brief: as §1

A549-TP53BP1-CLTA = test: as above
Method in brief: as §1

A549-TUBA1B-RELA = test: as above
Method in brief: as §1

HepG2-ACTB-RAB5A = test: as above
Method in brief: as §1

HepG2-CANX-COX4 = test: as above
Method in brief: as §1

HepG2-GM130-SQSTM1 = test: as above
Method in brief: as §1

HepG2-TP53BP1-CLTA [9] = test: as above
Method in brief: as §1

HepG2-TUBA1B-RELA [10] = test: as above
Method in brief: as §1

WPMY1-ACTB-RAB5A = test: as above
Method in brief: as §1

WPMY1-CANX-COX4 = test: as above
Method in brief: as §1

WPMY1-GM130-SQSTM1 = test: as above
Method in brief: as §1

WPMY1-TP53BP1-CLTA = test: as above
Method in brief: as §1

WPMY1-TUBA1B-RELA = test: as above
Method in brief: as §1

SMILES | lowest phenotypically active concentration (A549-ACTB-RAB5A [1]) | lowest phenotypically active concentration (A549-CANX-COX4 [2]) | lowest phenotypically active concentration (A549-GM130-SQSTM1 [3]) | lowest phenotypically active concentration (HepG2-TP53BP1-CLTA [4]) | lowest phenotypically active concentration (HepG2-TUBA1B-RELA [5]) | phenotypically active (A549-ACTB-RAB5A [6]) | phenotypically active (A549-CANX-COX4 [7]) | phenotypically active (A549-GM130-SQSTM1 [8]) | phenotypically active (A549-TP53BP1-CLTA) | phenotypically active (A549-TUBA1B-RELA) | phenotypically active (HepG2-ACTB-RAB5A) | phenotypically active (HepG2-CANX-COX4) | phenotypically active (HepG2-GM130-SQSTM1) | phenotypically active (HepG2-TP53BP1-CLTA [9]) | phenotypically active (HepG2-TUBA1B-RELA [10]) | phenotypically active (WPMY1-ACTB-RAB5A) | phenotypically active (WPMY1-CANX-COX4) | phenotypically active (WPMY1-GM130-SQSTM1) | phenotypically active (WPMY1-TP53BP1-CLTA) | phenotypically active (WPMY1-TUBA1B-RELA)
CS(=O)(=O)c1cccc(CNc2nc(Nc3ccc4c(c3)CCC(=O)N4)ncc2C(F)(F)F)c1 | 3 µM | 3 µM | 3 µM | 1 µM | 1 µM | 1 (active) | 1 (active) | 1 (active) | 1 (active) | 1 (active) | 1 (active) | 1 (active) | 1 (active) | 1 (active) | 1 (active) | 1 (active) | 1 (active) | 1 (active) | 1 (active) | 1 (active)
CC(C)n1nc(-c2cc3cc(O)ccc3[nH]2)c2c(N)ncnc21 | 1 µM | 1 µM | 1 µM | 3 µM | 1 µM | 1 (active) | 1 (active) | 1 (active) | 1 (active) | 1 (active) | 1 (active) | 1 (active) | 1 (active) | 1 (active) | 1 (active) | 1 (active) | 1 (active) | 1 (active) | 1 (active) | 1 (active)
Nc1ncn([C@@H]2O[C@H](CO)[C@@H](O)[C@H]2O)c(=O)n1 [5-Azacytidine] | 1 µM | 3 µM | 1 µM | ≤ 0.3 µM | 1 µM | 1 (active) | 1 (active) | 1 (active) | 1 (active) | 1 (active) | 1 (active) | 1 (active) | 1 (active) | 1 (active) | 1 (active) | 1 (active) | 1 (active) | 1 (active) | 1 (active) | 1 (active)
Cc1nc(Nc2ncc(C(=O)Nc3c(C)cccc3Cl)s2)cc(N2CCN(CCO)CC2)n1 [dasatinib] | ≤ 0.3 µM | ≤ 0.3 µM | ≤ 0.3 µM | ≤ 0.3 µM | ≤ 0.3 µM | 1 (active) | 1 (active) | 1 (active) | 1 (active) | 1 (active) | 1 (active) | 1 (active) | 1 (active) | 1 (active) | 1 (active) | 1 (active) | 1 (active) | 1 (active) | 1 (active) | 1 (active)
C[C@H]1[C@H]2CC[C@H]3[C@@H]4CC=C5C[C@@H](N(C)C)CC[C@]5(C)[C@H]4CC[C@]23CN1C [Conessine] | 1 µM | 9 µM | 1 µM | 1 µM | 3 µM | 1 (active) | 1 (active) | 1 (active) | 1 (active) | 1 (active) | 1 (active) | 1 (active) | 1 (active) | 1 (active) | 1 (active) | 1 (active) | 1 (active) | 1 (active) | 1 (active) | 1 (active)
COc1cc(/C=C/c2ccc(OC)cc2OC)cc(OC)c1 | 3 µM | 1 µM | 3 µM | 3 µM | 3 µM | 1 (active) | 1 (active) | 1 (active) | 1 (active) | 1 (active) | 1 (active) | 1 (active) | 1 (active) | 1 (active) | 1 (active) | 1 (active) | 1 (active) | 1 (active) | 1 (active) | 1 (active)
COc1ccccc1S(=O)(=O)Nc1ccc2c(c1)CN(C)C(=O)N2 | 1 µM | 3 µM | 3 µM | 3 µM | 3 µM | 1 (active) | 1 (active) | 1 (active) | 1 (active) | 1 (active) | 1 (active) | 1 (active) | 1 (active) | 1 (active) | 1 (active) | 1 (active) | 1 (active) | 1 (active) | 1 (active) | 1 (active)
c1ccc2c(c1)Cc1c(Nc3ccc4c(c3)OCCO4)n[nH]c1-2 | 3 µM | 3 µM | 3 µM | 3 µM | 3 µM | 1 (active) | 1 (active) | 1 (active) | 1 (active) | 1 (active) | 1 (active) | 1 (active) | 1 (active) | 1 (active) | 1 (active) | 1 (active) | 1 (active) | 1 (active) | 1 (active) | 1 (active)
CC[C@@H](N)CNc1ccnc(-c2cc(-c3cnn(C)c3)ccc2O)n1 | 1 µM | 3 µM | 1 µM | 1 µM | 1 µM | 1 (active) | 1 (active) | 1 (active) | 1 (active) | 1 (active) | 1 (active) | 1 (active) | 1 (active) | 1 (active) | 1 (active) | 1 (active) | 1 (active) | 1 (active) | 1 (active) | 1 (active)
CCN(CC)c1ccc(/C=N/NC(=O)c2ccncc2)c(O)c1 | ≤ 0.3 µM | 1 µM | 1 µM | ≤ 0.3 µM | 1 µM | 1 (active) | 1 (active) | 1 (active) | 1 (active) | 1 (active) | 1 (active) | 1 (active) | 1 (active) | 1 (active) | 1 (active) | 1 (active) | 1 (active) | 1 (active) | 1 (active) | 1 (active)
COc1cc(N2CCC(N3CCN(C)CC3)CC2)ccc1Nc1ncnc(Nc2ccccc2S(=O)(=O)C(C)C)n1 | 3 µM | 9 µM | 3 µM | 9 µM | 9 µM | 1 (active) | 1 (active) | 1 (active) | 1 (active) | 1 (active) | 1 (active) | 1 (active) | 1 (active) | 1 (active) | 1 (active) | 1 (active) | 1 (active) | 1 (active) | 1 (active) | 1 (active)
CC[C@H](CO)Nc1nc(NCc2ccc(-c3ccccn3)cc2)c2ncn(C(C)C)c2n1 | ≤ 0.3 µM | ≤ 0.3 µM | ≤ 0.3 µM | ≤ 0.3 µM | ≤ 0.3 µM | 1 (active) | 1 (active) | 1 (active) | 1 (active) | 1 (active) | 1 (active) | 1 (active) | 1 (active) | 1 (active) | 1 (active) | 1 (active) | 1 (active) | 1 (active) | 1 (active) | 1 (active)
CC(=C/[C@@H](C)C(=O)c1ccc(N(C)C)cc1)/C=C/C(=O)NO [Trichostatin A] | ≤ 0.3 µM | ≤ 0.3 µM | ≤ 0.3 µM | ≤ 0.3 µM | ≤ 0.3 µM | 1 (active) | 1 (active) | 1 (active) | 1 (active) | 1 (active) | 1 (active) | 1 (active) | 1 (active) | 1 (active) | 1 (active) | 1 (active) | 1 (active) | 1 (active) | 1 (active) | 1 (active)
O=C(O)c1ccc(Nc2ncc3c(n2)-c2ccc(Cl)cc2C(c2c(F)cccc2F)=NC3)cc1 | ≤ 0.3 µM | ≤ 0.3 µM | ≤ 0.3 µM | ≤ 0.3 µM | ≤ 0.3 µM | 1 (active) | 1 (active) | 1 (active) | 1 (active) | 1 (active) | 1 (active) | 1 (active) | 1 (active) | 1 (active) | 1 (active) | 1 (active) | 1 (active) | 1 (active) | 1 (active) | 1 (active)
Nc1ncnc2c1c(-c1cnc3[nH]ccc3c1)nn2C1CCCC1 | ≤ 0.3 µM | 1 µM | ≤ 0.3 µM | ≤ 0.3 µM | ≤ 0.3 µM | 1 (active) | 1 (active) | 1 (active) | 1 (active) | 1 (active) | 1 (active) | 1 (active) | 1 (active) | 1 (active) | 1 (active) | 1 (active) | 1 (active) | 1 (active) | 1 (active) | 1 (active)
N#Cc1c(C2CCNCC2)cc(-c2c(O)cccc2OCC2CC2)nc1N | 9 µM | 9 µM | 9 µM | 9 µM | 9 µM | 1 (active) | 1 (active) | 1 (active) | 1 (active) | 1 (active) | 1 (active) | 1 (active) | 1 (active) | 1 (active) | 1 (active) | 1 (active) | 1 (active) | 1 (active) | 1 (active) | 1 (active)
COc1ccc(S(=O)(=O)Nc2cccnc2Nc2ccc(O)cc2)cc1 | 1 µM | 1 µM | 1 µM | 1 µM | 1 µM | 1 (active) | 1 (active) | 1 (active) | 1 (active) | 1 (active) | 1 (active) | 1 (active) | 1 (active) | 1 (active) | 1 (active) | 1 (active) | 1 (active) | 1 (active) | 1 (active) | 1 (active)
CCCCCCCCCCCCCCCC[n+]1ccn(Cc2ccccc2)c1C | 1 µM | ≤ 0.3 µM | ≤ 0.3 µM | 1 µM | 1 µM | 1 (active) | 1 (active) | 1 (active) | 1 (active) | 1 (active) | 1 (active) | 1 (active) | 1 (active) | 1 (active) | 1 (active) | 1 (active) | 1 (active) | 1 (active) | 1 (active) | 1 (active)
COc1cc(C(=O)N2CCC(N3CCN(C)CC3)CC2)ccc1Nc1ncc2c(n1)N(C)c1ccccc1C(=O)N2C | 3 µM | 3 µM | 3 µM | 3 µM | 1 µM | 1 (active) | 1 (active) | 1 (active) | 1 (active) | 1 (active) | 1 (active) | 1 (active) | 1 (active) | 1 (active) | 1 (active) | 1 (active) | 1 (active) | 1 (active) | 1 (active) | 1 (active)
Nc1ccc(-c2cccc3c(=O)cc(N4CCOCC4)oc23)cc1 | 3 µM | 9 µM | 9 µM | 9 µM | 9 µM | 1 (active) | 1 (active) | 1 (active) | 1 (active) | 1 (active) | 1 (active) | 1 (active) | 1 (active) | 1 (active) | 1 (active) | 1 (active) | 1 (active) | 1 (active) | 1 (active) | 1 (active)
COc1cc(N2CCN(C)CC2)ccc1Nc1nccc(-c2cn(C)c3cnccc23)n1 | 1 µM | 9 µM | 3 µM | 1 µM | 1 µM | 1 (active) | 1 (active) | 1 (active) | 1 (active) | 1 (active) | 1 (active) | 1 (active) | 1 (active) | 1 (active) | 1 (active) | 1 (active) | 1 (active) | 1 (active) | 1 (active) | 1 (active)
O=C1c2c(O)ccc(O)c2C(=O)c2c(NCCNCCO)ccc(NCCNCCO)c21 [mitoxantrone] | ≤ 0.3 µM | ≤ 0.3 µM | ≤ 0.3 µM | ≤ 0.3 µM | ≤ 0.3 µM | 1 (active) | 1 (active) | 1 (active) | 1 (active) | 1 (active) | 1 (active) | 1 (active) | 1 (active) | 1 (active) | 1 (active) | 1 (active) | 1 (active) | 1 (active) | 1 (active) | 1 (active)
